From PubChem BioAssay (NCATS)
Results filed as inconclusive are left out. Unmarked numbers belong to inactive results. Calls come from the whole dose curve; as a rule, active = well fitted inhibition curve with a large enough effect; inconclusive = small, poorly fitted or top-dose-only effect; inactive = flat fitted curve, though single readings scatter.

Target: Calcium and integrin-binding protein 1 (Homo sapiens) (UniProt Q99828)
Experiment: Primary qHTS for Identification of Calcium Integrin Binding Protein 1 (CIB1) Competitor (AID 1508620);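 note: GST tagged CIB1 binding a fluorescein labelled alphaIIb integrin peptide tracer; top concentration of the series differs between compounds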
Conditions: CIB1-GST / FITC-alphaIIb peptide fluorescence polarization; series mostly up to 114 µM; activity change, negative = inhibition: at the top concentration
Summary of the method: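 Fluorescence polarization competition: CIB1-GST (1 uM final) preincubated with compound 15 min at room temperature, then FITC-labeled alphaIIb peptide (100 nM final) added for another 15 min. Polarization read at Ex 480/Em 540.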
% is set by controls: 0 for no effect and ±100 for the full control effect.

Chain of Calcium and integrin-binding protein 1 (Homo sapiens) (Q99828 whole entry, looked up): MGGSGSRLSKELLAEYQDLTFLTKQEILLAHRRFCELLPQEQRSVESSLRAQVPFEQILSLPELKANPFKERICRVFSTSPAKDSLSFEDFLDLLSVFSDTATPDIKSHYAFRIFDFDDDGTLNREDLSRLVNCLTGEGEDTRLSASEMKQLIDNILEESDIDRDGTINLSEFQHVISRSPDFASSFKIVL

| Compound | activity change, negative = inhibition |
| --- | --- |
| COC1CC(=O)C23C(=O)NC(CC(C)C)C2C(C)=C(C)C(OO)C3/C=C(\C)CCC(O)C1O (stereo not given) | 2.19% [at 57.7 µM] |
| CC(C)=C1CC[C@]23CO[C@H](C2)[C@@](O)(C(=O)O)CCC13 (stereo not given in full) | -0.151% |
| C[C@]12CC[C@@H](O)C[C@H]1CC[C@@H]1[C@@H]2CC[C@]2(C)C(=O)CC[C@@H]12 | 0.237% |
| CCC(C)(C#N)O[C@@H]1O[C@H](CO)[C@@H](O)[C@H](O)[C@H]1O (stereo not given in full) | 1.7% |
| COC(=O)C1(C)CCC(O)C2(C)c3cc(O)c(C(C)C)cc3C(O)C(OC(C)=O)C12 (stereo not given) | -1.14% [at 57.7 µM] |
